The values below come from PubChem BioAssay AID1917 (Vanderbilt High Throughput Screening Facility, 2009).

Each structure is given as a SMILES string. Out of some 3,000 compounds screened, about 1,600 (53%) were called active. Inconclusive results (about 10%) are left out. So high a share suggests a set chosen from earlier hits. These entries were drawn from the full list. A number with no mark means an inactive call.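 Rule for the calls: active = Flux at 10 µM at least 3 SD below or above vehicle control mean in one or both replicates; inconclusive = no clear call, values can overlap the other calls; inactive = the rest.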

For the assay, the target named is ATP-sensitive inward rectifier potassium channel 1 (Homo sapiens) (UniProt P48048). As to the kind of experiment: retested modulators of human Kir1.1 channel – cell-based, thallium flux, duplicate, resupplied hits, confirmation (AID 1917). The note with it: ROMK thallium flux, fluorescence ratio; at 10 µM; stronger effect = lower value.
Sequence of ATP-sensitive inward rectifier potassium channel 1 (Homo sapiens) (P48048 whole entry, looked up): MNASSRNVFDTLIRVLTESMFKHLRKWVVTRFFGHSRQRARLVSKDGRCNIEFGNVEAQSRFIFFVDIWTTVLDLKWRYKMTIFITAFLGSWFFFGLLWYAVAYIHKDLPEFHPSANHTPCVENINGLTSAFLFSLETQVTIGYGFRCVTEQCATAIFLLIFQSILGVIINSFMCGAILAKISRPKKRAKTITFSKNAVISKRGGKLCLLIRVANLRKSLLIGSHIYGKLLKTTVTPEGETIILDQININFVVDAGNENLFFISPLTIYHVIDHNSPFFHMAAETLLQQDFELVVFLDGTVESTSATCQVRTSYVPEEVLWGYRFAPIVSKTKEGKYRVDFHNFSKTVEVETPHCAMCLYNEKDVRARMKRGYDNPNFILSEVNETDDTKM
Regarding `Cc1cc(C=C2C(=O)NC(=O)NC2=O)c(C)n1-c1ccncc1`, the normalized thallium flux (F/F0 slope) was 0.0636 (active).

Turning to `N#Cc1ccc(Cn2cc(C(=O)c3ccco3)c3ccccc32)cc1`, the normalized thallium flux (F/F0 slope) is 0.0753.

For the molecule `Clc1ccc2nc3c(c(-c4ccccc4)c2c1)CNCC3`, the normalized thallium flux (F/F0 slope) is 0.0588 (active).

Turning to `Cc1nc2ccccn2c1P(=S)(N1CCCCC1)N1CCCCC1`, the normalized thallium flux (F/F0 slope) was 0.0668 (active).

On to `CCCCCCCCCCCCn1ccc(=N)cc1`, for which the normalized thallium flux (F/F0 slope) was 0.0386 (active).

As for `CC1(C)Cc2c(C#N)c(N3CCNCC3)nc(-c3ccco3)c2CS1`, the normalized thallium flux (F/F0 slope) was 0.0568 (active).

For `COc1ccccc1N=Nc1c(O)[nH]c(=S)[nH]c1=O`, the normalized thallium flux (F/F0 slope) was 0.0657 (active).

For the molecule `NC(=O)Nc1cccc(C(F)(F)F)c1`, the normalized thallium flux (F/F0 slope) is 0.0825.
